RPL19A-GFP yeast – yeast TOR pathway RPL19A-GFP modulation; percent response vs DMSO, % at 10 µM; actives 0.3% (n = 330,000); S. cerevisiae RPL19A-GFP strain, flow cytometry, 3 h; active compounds read low; AID 2025;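 active means percent response vs DMSO below 50%; inconclusive means fewer than 70 events counted for the yeast strain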;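 further: median channel GFP fluorescence of the barcoded RPL19A-GFP strain; lower means less RPL19A-GFP as with rapamycin TOR inhibition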
AGP1-GFP MLPCN – yeast TOR pathway AGP1-GFP modulation. S. cerevisiae AGP1-GFP multiplex flow cytometry, 3 h; GFP as percent of DMSO wells. GFP response vs DMSO, % at 10 µM. actives 0.02% (n = 320,000);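 active means GFP response relative to DMSO above a set limit, near screen average plus 3 SD, cut at about 150% in these data; inconclusive means fewer than 70 cells counted for the yeast strain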;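 further: median GFP channel fluorescence of the gated AGP1 strain per well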
MEP2 TOR yeast – modulators of TOR pathway MEP2-GFP in S. cerevisiae | AID 2016 | actives 0.51% (n = 330,000) | GFP response vs DMSO, % at 10 µM | S. cerevisiae MEP2-GFP strain, flow cytometry GFP, 3 h; 100% = DMSO control level;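 active means GFP response versus DMSO above a set limit, roughly screen mean plus 3 SD, cut at about 180% in these data; inconclusive means fewer than 70 cells counted for a yeast strain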;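 further: median GFP fluorescence of the barcode-gated MEP2-GFP cells per well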
LAP4 TOR yeast – yeast TOR pathway LAP4-GFP modulation | actives 0.34% (n = 320,000) | GFP response vs DMSO, % at 10 µM | AID 2023 | S. cerevisiae LAP4-GFP multiplex, flow cytometry GFP, 3 h; median GFP as percent of DMSO wells;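 active means GFP response vs DMSO above a set limit, about the screen mean plus 3 SD, cut at about 150% in these data; inconclusive means under 70 cell events counted for the yeast strain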
CIT2-GFP yeast – alters CIT2-GFP fluorescence in TOR pathway yeast screen; AID 2029; GFP response vs DMSO, % at 10 µM; S. cerevisiae CIT2-GFP strain, flow cytometry, 3 h; 100 means same as DMSO wells; actives 0.065% (n = 320,000);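 active means GFP response relative to DMSO above a set limit, near the screen mean plus 3 SD, cut at about 150% in these data; inconclusive means Fewer than 70 cells measured for a yeast strain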;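 further: ratio of well median GFP fluorescence to mean of DMSO wells on the plate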
Of the large screens only hits and unclear results are named; the others gave an inactive call; [ ] = remark or other dose. An excerpt weighted towards active compounds, which were near 0.92% of everything screened.

O=S(=O)(O)c1cc(O)c2c(O)c(N=Nc3cc(Cl)ccc3O)c(S(=O)(=O)O)cc2c1	none
Cc1ccc(C2=N/C(=C\N3CCCCC3)C(=O)O2)cc1	AGP1-GFP MLPCN inconclusive, MEP2 TOR yeast 184.3[may fluoresce violet], CIT2-GFP yeast inconclusive
COc1ccccc1NC(=O)c1cc(S(=O)(=O)NC2CCCC2)ccc1F	RPL19A-GFP yeast 39[may fluoresce violet], AGP1-GFP MLPCN inconclusive, MEP2 TOR yeast 266[may fluoresce violet], CIT2-GFP yeast inconclusive
CC(=O)Oc1ccc(C(=O)NC(C)CCc2ccccc2)cc1 (stereo unspecified)	none
N=c1ccn(CC(=O)c2ccc(-c3ccccc3)cc2)cc1	LAP4 TOR yeast 154
Cc1ccc(N2C(=O)c3ccccc3NC2c2ccccc2O)cc1 (stereo unspecified)	MEP2 TOR yeast 200
O=c1nc2ccccc2c2n1CC(CN1CCN(c3ccc(F)cc3)CC1)N2 (stereo unspecified)	RPL19A-GFP yeast 31.3[may fluoresce violet], AGP1-GFP MLPCN inconclusive, CIT2-GFP yeast inconclusive
O=C(Cc1ccccc1)NN1C(=O)C2C3C=CC(C3)C2C1=O (stereo unspecified)	MEP2 TOR yeast 232[may fluoresce violet], CIT2-GFP yeast inconclusive (no result: AGP1-GFP MLPCN)
CC(C)(C)NC(=O)NC(=O)COC(=O)CNS(=O)(=O)/C=C/c1ccccc1	none
O=S(=O)(c1ccc(Oc2ccc(-c3nnco3)cc2)nc1)N1CCC(Cc2ccccc2)CC1	RPL19A-GFP yeast 27[may fluoresce violet], AGP1-GFP MLPCN inconclusive, MEP2 TOR yeast 222[may fluoresce violet], CIT2-GFP yeast inconclusive
O=C(CSc1nnc(-c2ccccc2Cl)o1)N1CCOCC1	none
O=C(C1CC1)N1CCc2cc(Br)cc(S(=O)(=O)N3CCOCC3)c21	RPL19A-GFP yeast 18[may fluoresce violet], AGP1-GFP MLPCN inconclusive, MEP2 TOR yeast 214[may fluoresce violet], CIT2-GFP yeast inconclusive
CC(C)(CC(=O)O)CC(=O)Nc1ccccc1Oc1ccccc1	RPL19A-GFP yeast 41.2[may fluoresce violet], AGP1-GFP MLPCN inconclusive, MEP2 TOR yeast 249.0[may fluoresce violet], CIT2-GFP yeast inconclusive
Clc1ccc2ccc3cccnc3c2n1	none
Nc1cc(=O)[nH]c(SCc2csc(-c3ccccc3)n2)n1	none
COc1ccc(N(CC(=O)N/N=C/c2ccco2)S(=O)(=O)c2ccccc2)cc1Cl	none
CCN(CC)S(=O)(=O)c1ccc(S(=O)(=O)N2CCC(N3CCCCC3)CC2)cc1	none
Cc1cc(C)c2c(N)c3cccc(C)c3nc2n1	MEP2 TOR yeast 321.8[may fluoresce violet], CIT2-GFP yeast inconclusive
CC(Sc1ccccc1)C(=O)NCC(c1ccco1)N1CCCCC1 (stereo unspecified)	none
Cc1ccc(C)c(NC(=O)Cn2cnc3c(oc4ccccc43)c2=O)c1	none
COc1ccc(CN2C(=NC(=O)C3CC3)SC3CS(=O)(=O)CC32)cc1OC (stereo unspecified)	none
CC(Nc1cc(C)cc(C)c1)=[N+](C)CCNS(=O)(=O)c1ccc(Cl)cc1	CIT2-GFP yeast 152.1[may fluoresce green]
CC(=O)Nc1ccc(S(=O)(=O)Nc2cc3c(cc2C(C)=O)OCO3)cc1	AGP1-GFP MLPCN inconclusive, MEP2 TOR yeast 466[may fluoresce violet], CIT2-GFP yeast inconclusive
Cc1ccc(C(=O)N/C(=C\c2ccc(Cl)cc2)C(=O)NCCN2CCOCC2)cc1	AGP1-GFP MLPCN inconclusive, MEP2 TOR yeast 361[may fluoresce violet], CIT2-GFP yeast inconclusive
CCOC(=O)c1[nH]c2ccc(OC)cc2c1N=CN(C)C	none
CSc1cccc(NC(=O)C2CCCN(S(=O)(=O)c3cccs3)C2)c1 (stereo unspecified)	RPL19A-GFP yeast 16[may fluoresce violet], AGP1-GFP MLPCN inconclusive, MEP2 TOR yeast inconclusive, LAP4 TOR yeast inconclusive, CIT2-GFP yeast inconclusive
Cn1c(SCc2ccccc2F)nnc1-c1ccccn1	none
O=C(C1CC1)N1CCc2cc(Br)cc(S(=O)(=O)NCc3ccco3)c21	none
COc1ccccc1C1C2=C(CC(C)(C)CC2=O)N(CC(=O)O)C2=C1C(=O)CC(C)(C)C2	MEP2 TOR yeast 239.2
CCCS(=O)(=O)N1CCC(C(=O)c2cccc(C(F)(F)F)c2)CC1	MEP2 TOR yeast 186, LAP4 TOR yeast 156
CN(CC(=O)NCCc1ccc(Cl)cc1)S(=O)(=O)c1cccs1	RPL19A-GFP yeast 19.6[may fluoresce violet], AGP1-GFP MLPCN inconclusive, MEP2 TOR yeast inconclusive, LAP4 TOR yeast inconclusive, CIT2-GFP yeast inconclusive
COCCn1c(SCc2cccc(F)c2)nc2cc(C(=O)OC)ccc2c1=O	none
Cc1ccc(C(=O)N/C(=C\c2cn(C)c3ccccc23)C(=O)NCCCN2CCOCC2)cc1	RPL19A-GFP yeast 40[may fluoresce violet], AGP1-GFP MLPCN inconclusive, MEP2 TOR yeast 260[may fluoresce violet], CIT2-GFP yeast inconclusive
Cc1noc(/C=C/c2cccnc2)c1[N+](=O)[O-]	LAP4 TOR yeast 161
CCC(C)NCCCOc1cc(Cl)ccc1Cl (stereo unspecified)	RPL19A-GFP yeast 42.0[may fluoresce violet], MEP2 TOR yeast 609.1[may fluoresce violet], CIT2-GFP yeast inconclusive (no result: AGP1-GFP MLPCN)
CCOC(=O)C(=CNNc1cccc(Cl)c1)C(=O)OCC	LAP4 TOR yeast 154.2
CC(C)C(=O)Nc1cccc(NC(=O)CCN2C(=O)c3ccccc3S2(=O)=O)c1	none
CC(C)c1ccc(C2C3CSCC=C3C(C#N)=C(N)C2(C#N)C#N)cc1 (stereo unspecified)	LAP4 TOR yeast 170
Cc1ccc(SCCCCN2C(=O)NC(C)(C)C2=O)cc1	none
Cc1ccc(-c2onc3ccc(C4(C)OCCO4)cc23)cc1	RPL19A-GFP yeast 45.9[may fluoresce violet], AGP1-GFP MLPCN inconclusive, MEP2 TOR yeast 216.6[may fluoresce violet], CIT2-GFP yeast inconclusive
CCCOC(=O)c1ccc(NC(=O)COC)cc1	MEP2 TOR yeast 188[may fluoresce violet], CIT2-GFP yeast inconclusive
Nc1[nH]c(=O)ncc1F	RPL19A-GFP yeast inconclusive, LAP4 TOR yeast 260.7[may fluoresce red]
Cc1ncoc1C(=O)N1CCCC(N2CCN(c3ccccc3F)CC2)C1 (stereo unspecified)	none
CCOc1nnc(C)c2c(C)n(-c3cccc(OC)c3)nc12	MEP2 TOR yeast 317.3
CC1CCN(c2nc(N3CCCCC3)nc(N3CCCCC3)n2)CC1	none
Cc1nn(C)cc1S(=O)(=O)Nc1ccc(C(F)(F)F)cc1	none
S=c1[nH]nc(-c2cc3c(s2)-c2ccccc2CC3)o1	none
CC1(C)CC(=O)C([N+](=O)[O-])=C(NCCCC(=O)O)C1	RPL19A-GFP yeast 26.2[may fluoresce violet], AGP1-GFP MLPCN inconclusive, MEP2 TOR yeast 709.0[may fluoresce violet], CIT2-GFP yeast inconclusive
COc1cc(C(=O)ON=C2C3CC4CC(C3)CC2C4)cc(OC)c1OC	LAP4 TOR yeast 155, CIT2-GFP yeast 180
CCC12OC(=N)C(C#N)(C1C)C(C#N)(C#N)C(c1ccccc1)O2 (stereo unspecified)	MEP2 TOR yeast 203.8[may fluoresce violet], CIT2-GFP yeast inconclusive
Cc1ccc(CNc2nc(N)c([N+](=O)[O-])c(Nc3ccc(F)cc3)n2)cc1	none
C1CCN(c2nc(N3CCCCC3)nc(N3CCNCC3)n2)CC1	MEP2 TOR yeast 218.4[may fluoresce violet], CIT2-GFP yeast inconclusive
O=C1c2ccccc2NC(c2ccccc2O)N1O (stereo unspecified)	none
CCN(CC)c1ccc(/C=N/NC(=O)c2nnn(-c3nonc3N)c2-c2ccc(C)cc2)cc1	RPL19A-GFP yeast 32.7[may fluoresce violet], MEP2 TOR yeast 193.2[may fluoresce violet], CIT2-GFP yeast inconclusive
COc1cccc(CNC(=S)Nc2cc(C)ccc2C)c1	none
O=S(=O)(Nc1nc2c(s1)CCCC2)c1ccc2ccccc2c1	none
COc1ccc(CCN2C(=O)CC(N3CCN(S(=O)(=O)c4ccccc4)CC3)C2=O)cc1OC (stereo unspecified)	none
CC(=O)Oc1oc(-c2ccccc2)nc1/C=N/c1ccccn1	none

Screens deposited in PubChem by NMMLSC.
